# Measured values published in PMC4081100, “A DNA-binding-site landscape and regulatory network analysis for NAC transcription factors in Arabidopsis thaliana”.
# Biological target: T1, GST-NST2(1-184) (Arabidopsis thaliana, UniProt Q9M274 1-184)
# T1 sequence: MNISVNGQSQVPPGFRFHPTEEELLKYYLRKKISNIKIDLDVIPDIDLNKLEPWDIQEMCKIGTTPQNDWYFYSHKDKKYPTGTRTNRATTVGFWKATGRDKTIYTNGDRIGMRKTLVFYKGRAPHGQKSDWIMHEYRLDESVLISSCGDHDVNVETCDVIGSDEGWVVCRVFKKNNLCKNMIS
# Assay: universal protein binding microarray (PBM); transcription factors of Arabidopsis thaliana; high values mean tight binding
# Conditions: protein: recombinant; tags: GST; chain copies: 2; dsDNA, one strand shown
# How it was run: (§1)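 For zinc-finger proteins, zinc acetate was added while GST-tagged NAC-domain, full-length or DNA-binding-domain proteins were induced in cells. Purification used glutathione–Sepharose 4B, and quantification used A280 or anti-GST western blot. Custom all-10-mer Agilent 4 × 180K arrays, made double-stranded by primer extension, each received a protein at 200 to 500 nM final in duplicate. Scoring covered gapped and ungapped 8-mers, with binding given as the normalised enrichment score (E-score).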
row,Sequence,binding signal [E-score]
1,CGGTCAAA,0.0603
2,GTCGTTGA,0.0569
3,GGTCAACA,0.0705
4,AGGTTTCC,0.0833

# Biological target: T2, GST-NTL8 NAC domain (Arabidopsis thaliana, UniProt Q9XIN7 14-156)
# T2 sequence: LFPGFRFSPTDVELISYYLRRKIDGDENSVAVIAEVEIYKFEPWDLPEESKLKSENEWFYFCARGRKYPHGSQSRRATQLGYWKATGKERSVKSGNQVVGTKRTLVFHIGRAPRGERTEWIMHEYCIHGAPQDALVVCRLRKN
# Assay: as above
# Conditions: protein: recombinant; tags: GST; chain copies: 2; dsDNA, one strand shown
# How it was run: as §1
row,Sequence,binding signal [E-score]
1,AGGTTACC,0.437
2,CGGTCAAA,0.0552
3,GAGGGAAA,0.472
4,GGAGGAAA,0.459
5,ATTCCCCC,0.402
6,CCTCTGAC,0.12
7,GGGGGGAA,0.453
8,GGGAAACC,0.443
9,AGTCAAGC,0.0828
10,CCTTTCCC,0.421
11,AGGTAACC,0.442
12,AGGGTAAC,0.416
13,AGGGTCAA,0.0535
14,ACGGTCAG,0.0654
15,CGAGGTCA,0.0549
16,AGGTTTCC,0.457
17,AGGTCAAC,0.0726
18,CTCGGTCA,0.0649
19,CGGGGTCA,0.107

# Biological target: GST-WRKY1(266-371) (Arabidopsis thaliana, UniProt Q9SI37 266-371)
# Assay: as above
# Conditions: protein: recombinant; tags: GST; dsDNA, one strand shown
# How it was run: as §1
# Chain of GST-WRKY1(266-371) (Q9SI37 266-371): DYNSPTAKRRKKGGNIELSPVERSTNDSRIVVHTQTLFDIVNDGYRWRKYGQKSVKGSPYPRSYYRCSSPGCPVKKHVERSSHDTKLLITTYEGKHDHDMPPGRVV
row,Sequence,binding signal [E-score]
1,TACGGTCA,0.442
2,CGGTCAAA,0.49
3,TGAGTCAA,0.48
4,CCTCTGAC,0.408
5,AGTCGTCG,0.432
6,CAATTGAC,0.435
7,GGTCTTCA,0.431
8,AGTCAAGC,0.459
9,GACCGTCA,0.407
10,ATTGACCG,0.487
11,GTCGTTGA,0.43
12,AGGGTCAA,0.483
13,GTCGTCAA,0.424
14,ACGGTCAA,0.49
15,GGTCAACA,0.493
16,ACGGTCAG,0.432
17,ACGACCAA,0.416
18,CGAGGTCA,0.425
19,CTGGGTCA,0.439
20,GGGTTGAC,0.477
21,CGGTCAAC,0.495
22,GGTCAATA,0.482
23,ACATTGAC,0.465
24,AAGTCGTC,0.419
25,AGGTCAAC,0.492
26,CTCGGTCA,0.451
27,CGGGGTCA,0.412
28,GTCAAGAC,0.446
29,ATGGGTCA,0.422
